NR5A2 inv ag = inverse agonists of human LRH-1 (NR5A2). O00482. HEK293T StAR-luciferase reporter, LRH-1 transfected, 24 h. inhibition, % at 3.6 µM. 360,000 tested, 0.13% active. AID 602396;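 active = inhibition above the mean inhibition of all tested compounds plus 3 SD, cut at about 73% in these data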;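 note: 0% = DMSO wells and 100% = reporter-only cells lacking LRH-1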
GalR3 antagonist = antagonists of human GalR3; inhibition, % at 3 µM; 360,000 tested, 0.44% active; HEK293 GalR3-CNG cAMP membrane potential fluorescence; galR3 body fused to GalR1 C-terminus;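 active = inhibition above the screen-wide average plus 3 SD, cut at about 13% in these data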;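 note: forskolin and galanin both at EC90 stimulate the cells; cAMP rise reported by CNG channel membrane potential dye signal; 0% = forskolin plus galanin with DMSO and 100% = forskolin alone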
SRC3 inh = human NCOA3 inhibition; 360,000 tested, 0.17% active; inhibition, % at 3.6 µM; HEK293 GAL4-SRC3 luciferase reporter, luminescence;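 active = inhibition above a per-campaign cutoff, the mean of all compounds plus 3 SD, cut at about 60% in these data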;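 note: 0% = DMSO-treated cells and 100% = gossypol-treated cells at 36 µM; higher means less SRC3-driven luciferase light from the GAL4 reporter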
NCOA2 inhibitor = human SRC2 (NCOA2) inhibition | inhibition, % at 9 µM | Q15596 | HEK293 GAL4-SRC2 luciferase reporter, luminescence | 370,000 tested, 0.17% active;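 active = inhibition above the mean inhibition of all tested compounds plus 3 SD, set per campaign, cut at about 52% in these data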;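 note: 0% = DMSO treated cells and 100% = cells given Gossypol at 36 µM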
Target sequence (Q15596 whole entry, looked up, the tested form may be a part): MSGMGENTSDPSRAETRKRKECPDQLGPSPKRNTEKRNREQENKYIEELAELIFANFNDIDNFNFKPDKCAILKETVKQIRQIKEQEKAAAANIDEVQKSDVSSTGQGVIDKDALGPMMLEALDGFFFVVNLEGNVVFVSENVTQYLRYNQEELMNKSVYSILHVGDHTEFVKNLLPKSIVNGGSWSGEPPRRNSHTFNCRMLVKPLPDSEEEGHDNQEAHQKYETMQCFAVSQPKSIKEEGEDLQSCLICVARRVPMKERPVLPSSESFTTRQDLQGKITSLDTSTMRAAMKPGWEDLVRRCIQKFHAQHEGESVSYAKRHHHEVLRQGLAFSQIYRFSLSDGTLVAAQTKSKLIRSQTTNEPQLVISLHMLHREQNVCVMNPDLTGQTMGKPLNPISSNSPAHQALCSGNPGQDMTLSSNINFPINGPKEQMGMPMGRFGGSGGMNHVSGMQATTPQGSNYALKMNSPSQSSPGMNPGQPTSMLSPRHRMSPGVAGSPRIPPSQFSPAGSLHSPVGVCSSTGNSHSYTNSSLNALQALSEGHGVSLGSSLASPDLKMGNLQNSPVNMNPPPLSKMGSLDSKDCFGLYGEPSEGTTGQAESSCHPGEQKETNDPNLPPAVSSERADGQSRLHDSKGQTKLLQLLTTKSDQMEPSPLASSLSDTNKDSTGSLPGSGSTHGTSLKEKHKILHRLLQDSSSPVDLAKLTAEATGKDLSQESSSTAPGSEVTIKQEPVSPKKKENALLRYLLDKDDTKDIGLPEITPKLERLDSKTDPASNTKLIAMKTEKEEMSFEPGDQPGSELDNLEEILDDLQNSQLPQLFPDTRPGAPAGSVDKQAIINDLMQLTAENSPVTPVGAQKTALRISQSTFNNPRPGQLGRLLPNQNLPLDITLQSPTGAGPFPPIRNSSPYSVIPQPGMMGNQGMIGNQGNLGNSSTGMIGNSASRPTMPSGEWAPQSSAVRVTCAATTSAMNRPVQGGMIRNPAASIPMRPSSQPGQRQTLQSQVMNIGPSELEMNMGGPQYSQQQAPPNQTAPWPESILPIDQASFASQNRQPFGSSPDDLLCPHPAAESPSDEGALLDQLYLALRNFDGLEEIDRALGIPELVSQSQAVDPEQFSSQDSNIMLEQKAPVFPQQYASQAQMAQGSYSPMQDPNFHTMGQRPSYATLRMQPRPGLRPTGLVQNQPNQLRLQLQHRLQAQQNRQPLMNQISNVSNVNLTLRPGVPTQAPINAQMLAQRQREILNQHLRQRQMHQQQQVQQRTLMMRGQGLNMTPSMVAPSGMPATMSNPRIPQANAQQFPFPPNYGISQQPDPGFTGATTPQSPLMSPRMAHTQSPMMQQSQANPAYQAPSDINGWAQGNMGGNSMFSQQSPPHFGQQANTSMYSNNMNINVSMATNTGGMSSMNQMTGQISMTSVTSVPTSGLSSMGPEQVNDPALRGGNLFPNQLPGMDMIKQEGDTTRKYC
COUP-TFII inh = NR2F2 (human) inhibition, primary screen | P24468 | HEK293T NGFI-A luciferase reporter, luminescence | inhibition, % at 8.6 µM | 370,000 tested, 0.7% active | AID 686940;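 active = inhibition above a per-plate cutoff, mean inhibition of test wells between control levels plus 3 SD, cut at about 38% in these data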;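 note: cells cotransfected with COUP-TFII expression vector driving the NGFI-A reporter; 0% = median of COUP-TF2 test wells and 100% = reporter-only cells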
SRC1 inh = inhibitors of human steroid receptor coactivator 1 (SRC1); 360,000 tested, 0.12% active; inhibition, % at 3.6 µM; Q15788; HEK293 GAL4-SRC1 luciferase reporter, luminescence;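 active = inhibition above the campaign mean plus 3 SD, with each screening campaign given its own cutoff, cut at about 60% in these data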;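 note: 0% = DMSO treated cells and 100% = gossypol at 36 µM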
GalR3 antag conf = GalR3 (human) antagonism, confirmation | shares compounds with GalR3 antagonist | HEK293 GalR3 CNG cAMP biosensor, membrane potential fluorescence; galR3 fused to GalR1 carboxy tail; challenged with forskolin and galanin at EC90 | 1,600 tested, 59% active | inhibition, % at 3 µM;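 active = inhibition above the primary screen's cutoff, the mean inhibition of all screened compounds plus 3 SD, cut at about 13% in these data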;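 note: 0% = forskolin plus galanin and 100% = forskolin alone with DMSO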
HEK-CNG parental = counter-screen for GalR3 antagonists: nonspecific agonists in parental HEK-CNG cells | HEK293-CNG parental cells, cAMP membrane potential fluorescence; normalised: DMSO wells 0%, forskolin wells 100% | activation, % at 3 µM | 1,600 tested, 10% active | AID 652268 | shares compounds with GalR3 antagonist; in the data active = activation above about 1.3%
Gal4-VP16 ctr = VP16 inhibition counter-screen for COUP-TFII; shares compounds with COUP-TFII inh; HEK293 Gal4-VP16 luciferase reporter, luminescence; inhibition, % at 8.5 µM; 2,500 tested, 25% active; AID 687007; in the data active = inhibition above about 13%
NR2F2 inh conf = confirmation of human COUP-TFII (NR2F2) inhibitors; inhibition, % at 8.5 µM; shares compounds with COUP-TFII inh; HEK293 NGFI-A luciferase reporter, luminescence; 2,500 tested, 45% active;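 active = mean inhibition over three repeats above a set limit taken from the earlier primary screen, cut at about 38% in these data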;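 note: 100% = cells given the luciferase reporter alone without the COUP-TF2 vector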
* hit, by the source's call. Rows were chosen to be rich in hits. Some 1.1% of all compounds tested hit in one or more screens of this group.

`C=CCn1c(SCC(=O)c2ccc(CNC(C)=O)o2)nc2ccccc2c1=O` gave NR5A2 inv ag 8.8, GalR3 antagonist -1.4, SRC3 inh -14.6, NCOA2 inhibitor 11.1, COUP-TFII inh -8.3 and SRC1 inh -8.0.
`Oc1ccc(-c2n[nH]c(C(F)(F)F)c2-c2ccccc2)c(O)c1` gave NR5A2 inv ag 22.8, GalR3 antagonist 47.5*, SRC3 inh 23.7, NCOA2 inhibitor 25.4, COUP-TFII inh 65.0*, SRC1 inh 11.0, GalR3 antag conf 89.4*, HEK-CNG parental -1.8, Gal4-VP16 ctr -0.1 and NR2F2 inh conf 48.4*.
For CCO[C@@H]1OC(C(=O)NCc2ccccc2)=C[C@H](C2CC2)[C@H]1CCCO the results were NR5A2 inv ag -32.5, SRC3 inh 3.0, NCOA2 inhibitor -18.5, COUP-TFII inh 20.9, SRC1 inh -19.1, GalR3 antag conf 9.0 and HEK-CNG parental -0.1.
Screening O=C(c1ccccc1)c1ccc(Cn2cc(-c3ccccc3)nn2)cc1 returned NR5A2 inv ag -11.8, GalR3 antagonist 24.8*, SRC3 inh -20.9, NCOA2 inhibitor 0.5, COUP-TFII inh 38.2*, SRC1 inh -7.3, GalR3 antag conf 56.2*, HEK-CNG parental 0.0, Gal4-VP16 ctr -79.0 and NR2F2 inh conf 10.3.
CCCOc1ccc(Br)cc1CSC(=N)N was read as NR5A2 inv ag 44.5, GalR3 antagonist 49.8*, SRC3 inh 39.1, NCOA2 inhibitor 26.0, COUP-TFII inh 54.2*, SRC1 inh 16.8, GalR3 antag conf 94.8*, HEK-CNG parental 5.8*, Gal4-VP16 ctr 15.4* and NR2F2 inh conf 49.3*.
CCN(CC)S(=O)(=O)c1cccc(NC(=O)CNc2cccc(S(=O)(=O)N3CCCC3)c2)c1 was read as NR5A2 inv ag 44.4, GalR3 antagonist 103.8*, SRC3 inh 25.7, NCOA2 inhibitor 23.1, COUP-TFII inh 64.3*, SRC1 inh 3.3, GalR3 antag conf 113.2*, HEK-CNG parental -0.5, Gal4-VP16 ctr 5.8 and NR2F2 inh conf 64.9*.
Screening N#CCc1ccc(NC(=O)c2ccc(CN3CCc4ccccc4C3)cc2)cc1 returned NR5A2 inv ag 21.2, GalR3 antagonist 30.4*, SRC3 inh 7.2, NCOA2 inhibitor 4.9, COUP-TFII inh 55.8*, SRC1 inh 8.9, GalR3 antag conf 105.0*, HEK-CNG parental -0.3, Gal4-VP16 ctr 0.4 and NR2F2 inh conf 55.8*.
`COc1ccc(NC(=O)COc2ccc(N(C)S(=O)(=O)c3ccc(Cl)cc3)cc2)cc1OC` gave NR5A2 inv ag 41.0, GalR3 antagonist 90.7*, SRC3 inh 28.5, NCOA2 inhibitor 13.9, COUP-TFII inh 59.1*, SRC1 inh 11.4, GalR3 antag conf 85.1*, HEK-CNG parental -0.4, Gal4-VP16 ctr 1.8 and NR2F2 inh conf 58.5*.
Cc1ccc(-c2noc(CCC(=O)NCC3CCCO3)n2)cc1 (stereo not drawn) was read as NR5A2 inv ag 1.8, GalR3 antagonist 1.0, SRC3 inh 5.4, NCOA2 inhibitor 24.1, COUP-TFII inh 0.6 and SRC1 inh -6.4.
For Cc1cc(C(=O)CSc2nc3ccccc3[nH]2)c(C)n1CC1CCCO1 (stereo not drawn) the results were NR5A2 inv ag 46.0, GalR3 antagonist 109.7*, SRC3 inh 72.8*, NCOA2 inhibitor 63.1*, COUP-TFII inh 80.3*, SRC1 inh 48.0, GalR3 antag conf 4.8, HEK-CNG parental -0.2, Gal4-VP16 ctr 33.6* and NR2F2 inh conf 87.7*.
For Cn1c(=O)c2c(nc(SCC(=O)N3c4ccccc4CCc4ccccc43)n2C)n(C)c1=O the results were NR5A2 inv ag 0.2, GalR3 antagonist 1.4, SRC3 inh 12.2, NCOA2 inhibitor 0.7, COUP-TFII inh -8.2 and SRC1 inh 2.9.
For C=C(C)C1CC=C(CN2CCC(O)CC2)CC1 (stereo not drawn) the results were NR5A2 inv ag 8.1, GalR3 antagonist -2.2, SRC3 inh -13.3, NCOA2 inhibitor 3.5, COUP-TFII inh -15.0 and SRC1 inh 14.9.
Screening FC(F)(F)c1cnc(NNC(=S)Nc2ccccc2Cl)c(Cl)c1 returned NR5A2 inv ag 6.6, GalR3 antagonist 55.0*, SRC3 inh 30.0, NCOA2 inhibitor -11.5, COUP-TFII inh 41.6*, SRC1 inh 5.9, GalR3 antag conf 4.4, HEK-CNG parental 0.5, Gal4-VP16 ctr 17.6* and NR2F2 inh conf 13.7.
For CCOC(=O)C(=Cc1ccc(OCc2ccc([N+](=O)[O-])cc2)c(OC)c1)C(=O)OCC the results were NR5A2 inv ag -12.4, SRC3 inh -20.7, NCOA2 inhibitor -11.5, COUP-TFII inh -18.9, SRC1 inh -26.2, GalR3 antag conf 4.6 and HEK-CNG parental -0.2.
O=C(Nc1ccncc1)c1ccc(-c2ccccc2)cc1 was read as NR5A2 inv ag -8.1, SRC3 inh 8.0, NCOA2 inhibitor -35.0, COUP-TFII inh 62.0*, SRC1 inh -30.7, GalR3 antag conf 56.3*, HEK-CNG parental -0.5, Gal4-VP16 ctr -87.4 and NR2F2 inh conf 33.1.
CN(Cc1ccccc1)C(=O)c1ccc(NC(=O)Cc2ccc(NC(=O)C3CCCN(C(=O)C4CCC4)C3)cc2)cc1 (stereo not drawn) was read as NR5A2 inv ag -0.8, GalR3 antagonist -7.5, SRC3 inh 11.9, NCOA2 inhibitor -0.7, COUP-TFII inh 10.4 and SRC1 inh 2.1.
Screening COc1ccc(-c2c[n+]3c(n2-c2ccc(C)cc2)CCCCC3)cc1 returned NR5A2 inv ag 71.7, GalR3 antagonist 71.1*, SRC3 inh 58.1, NCOA2 inhibitor 22.0, COUP-TFII inh 71.5*, SRC1 inh 35.0, GalR3 antag conf 91.7*, HEK-CNG parental -0.3, Gal4-VP16 ctr 10.1 and NR2F2 inh conf 60.6*.
COc1cccc2cc(C(=O)N3CCN(C(=O)c4ccco4)CC3)c(=O)oc12 was read as NR5A2 inv ag -4.1, GalR3 antagonist -5.8, SRC3 inh -6.4, NCOA2 inhibitor 1.6, COUP-TFII inh -4.4 and SRC1 inh 6.5.
Screening CC(=O)N1c2ccc(S(=O)(=O)NCC3CCC(C(=O)Nc4cccc(C)n4)CC3)cc2CC1C (stereo not drawn) returned NR5A2 inv ag 36.7, GalR3 antagonist 24.5*, SRC3 inh 47.7, NCOA2 inhibitor 14.1, COUP-TFII inh 56.3*, SRC1 inh 27.3, GalR3 antag conf 11.5, HEK-CNG parental -0.3, Gal4-VP16 ctr -3.4 and NR2F2 inh conf 28.0.

High-throughput results (PubChem BioAssay)
